Measured values taken from the supplement of paper PMC7411054.
Structures can show the parent of a compound that is named as a salt.

Assays:
Settings in all cases: treatment time: 24 h
[1] = test system: A549-CANX-COX4; test: phenotypically active (imaging signature differs from DMSO and reproducible) at any of 0.3-9 uM (binary (1 = active, 0 = inactive)); higher = active
Method in brief: (§1)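 Fifteen gene-edited A549, HepG2 and WPMY1 reporter lines (BFP segmentation plus GFP and RFP/FusionRed markers) were treated at 0.3, 1, 3 or 9 µM for 24 h, four wells each, then imaged live. Live-cell features per well were normalised to DMSO control wells. Deviation required ≥3 of 4 wells beyond the 95th percentile of DMSO Euclidean distances, and reproducibility required median replicate Pearson correlation above the 95th percentile of non-replicates. Phenotypic activity needed both criteria.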

[2] = test system: A549-TP53BP1-CLTA; test: as above
Method in brief: as §1

[3] = test system: HepG2-ACTB-RAB5A; test: as above
Method in brief: as §1

[4] = test system: HepG2-CANX-COX4; test: as above
Method in brief: as §1

[5] = test system: HepG2-GM130-SQSTM1; test: as above
Method in brief: as §1

[6] = test system: HepG2-TP53BP1-CLTA; test: as above
Method in brief: as §1

[7] = test system: HepG2-TUBA1B-RELA; test: as above
Method in brief: as §1

[8] = test system: WPMY1-ACTB-RAB5A; test: as above
Method in brief: as §1

[9] = test system: WPMY1-CANX-COX4; test: as above
Method in brief: as §1

[10] = test system: WPMY1-GM130-SQSTM1; test: as above
Method in brief: as §1

[11] = test system: WPMY1-TP53BP1-CLTA; test: as above
Method in brief: as §1

[12] = test system: WPMY1-TUBA1B-RELA; test: as above
Method in brief: as §1

[13] = test system: WPMY1-GM130-SQSTM1; test: lowest phenotypically active concentration; higher = less potent
Method in brief: as §1

[14] = test system: A549-ACTB-RAB5A; test: phenotypically active (imaging signature differs from DMSO and reproducible) at any of 0.3-9 uM (binary (1 = active, 0 = inactive)); higher = active
Method in brief: as §1

[15] = test system: A549-GM130-SQSTM1; test: as above
Method in brief: as §1

[16] = test system: A549-TUBA1B-RELA; test: as above
Method in brief: as §1

Compound	phenotypically active [1]	phenotypically active [2]	phenotypically active [3]	phenotypically active [4]	phenotypically active [5]	phenotypically active [6]	phenotypically active [7]	phenotypically active [8]	phenotypically active [9]	phenotypically active [10]	phenotypically active [11]	phenotypically active [12]	lowest phenotypically active concentration [13]	phenotypically active [14]	phenotypically active [15]	phenotypically active [16]
NCCC(O)(P(=O)(O)O)P(=O)(O)O [pamidronate]	0 (inactive)	0 (inactive)	0 (inactive)	0 (inactive)	0 (inactive)	0 (inactive)	0 (inactive)	0 (inactive)	0 (inactive)	0 (inactive)	0 (inactive)	0 (inactive)	–	–	–	–
C[C@]12CC[C@@H]3c4ccc(O)cc4CC[C@H]3[C@@H]1CC[C@@H]2OC(=O)CCC1CCCC1 [estradiol cypionate]	0 (inactive)	0 (inactive)	0 (inactive)	0 (inactive)	0 (inactive)	0 (inactive)	0 (inactive)	0 (inactive)	0 (inactive)	1 (active)	0 (inactive)	0 (inactive)	9 µM	0 (inactive)	0 (inactive)	0 (inactive)
COc1ccc(CCN(C)CCCC(C#N)(c2ccc(OC)c(OC)c2)C(C)C)cc1OC (configuration not stated) [verapamil]	0 (inactive)	–	0 (inactive)	0 (inactive)	0 (inactive)	–	0 (inactive)	0 (inactive)	0 (inactive)	0 (inactive)	–	0 (inactive)	–	1 (active)	1 (active)	1 (active)
O=c1cc(-c2ccc(O)cc2)oc2c(C3O[C@H](CO)[C@@H](O)[C@H](O)[C@H]3O)c(O)cc(O)c12 (some centres not stated) [Vitexin]	0 (inactive)	0 (inactive)	0 (inactive)	0 (inactive)	0 (inactive)	0 (inactive)	0 (inactive)	0 (inactive)	0 (inactive)	0 (inactive)	0 (inactive)	0 (inactive)	–	–	–	–
O=c1c(O)c(-c2ccc(O)c(O)c2)oc2cc(O)cc(O)c12 [Quercetin]	0 (inactive)	0 (inactive)	0 (inactive)	0 (inactive)	0 (inactive)	0 (inactive)	0 (inactive)	0 (inactive)	0 (inactive)	1 (active)	0 (inactive)	0 (inactive)	9 µM	0 (inactive)	0 (inactive)	0 (inactive)
COc1ccc(-c2ccc3cc(C(=O)O)ccc3c2)cc1C12CC3CC(CC(C3)C1)C2 [Adapalene]	0 (inactive)	0 (inactive)	0 (inactive)	0 (inactive)	0 (inactive)	0 (inactive)	0 (inactive)	0 (inactive)	0 (inactive)	1 (active)	0 (inactive)	0 (inactive)	1 µM	0 (inactive)	0 (inactive)	0 (inactive)
Nc1nc2ccc(OC(F)(F)F)cc2s1 [riluzole]	0 (inactive)	0 (inactive)	0 (inactive)	0 (inactive)	0 (inactive)	0 (inactive)	0 (inactive)	0 (inactive)	0 (inactive)	0 (inactive)	0 (inactive)	0 (inactive)	–	–	–	–
CNCC(O)c1ccc(OC(=O)C(C)(C)C)c(OC(=O)C(C)(C)C)c1 (configuration not stated) [dipivefrine]	0 (inactive)	0 (inactive)	0 (inactive)	0 (inactive)	0 (inactive)	0 (inactive)	0 (inactive)	0 (inactive)	0 (inactive)	1 (active)	0 (inactive)	0 (inactive)	9 µM	0 (inactive)	0 (inactive)	0 (inactive)
C[C@H](CS)C(=O)N1CCC[C@H]1C(=O)O [captopril]	0 (inactive)	–	0 (inactive)	0 (inactive)	0 (inactive)	–	0 (inactive)	0 (inactive)	0 (inactive)	0 (inactive)	–	0 (inactive)	–	0 (inactive)	0 (inactive)	0 (inactive)
COc1cc2nc(N3CCN(C(=O)c4ccco4)CC3)nc(N)c2cc1OC [prazosin]	0 (inactive)	–	0 (inactive)	1 (active)	0 (inactive)	–	1 (active)	0 (inactive)	0 (inactive)	0 (inactive)	–	0 (inactive)	–	0 (inactive)	0 (inactive)	0 (inactive)
CC(C)Cc1ccc(C(C)C(=O)O)cc1 (configuration not stated) [ibuprofen]	0 (inactive)	–	0 (inactive)	0 (inactive)	0 (inactive)	–	0 (inactive)	0 (inactive)	0 (inactive)	0 (inactive)	–	0 (inactive)	–	0 (inactive)	0 (inactive)	0 (inactive)
C=C[C@H]1CN2CC[C@H]1C[C@H]2[C@H](O)c1ccnc2ccc(OC)cc12 [Quinine dihydrochloride]	0 (inactive)	–	0 (inactive)	0 (inactive)	0 (inactive)	–	0 (inactive)	0 (inactive)	0 (inactive)	0 (inactive)	–	0 (inactive)	–	1 (active)	1 (active)	0 (inactive)
Nc1nc(N)nc(-c2cc(Cl)ccc2Cl)n1 [Irsogladine maleate]	0 (inactive)	0 (inactive)	0 (inactive)	0 (inactive)	0 (inactive)	0 (inactive)	0 (inactive)	0 (inactive)	0 (inactive)	0 (inactive)	0 (inactive)	0 (inactive)	–	–	–	–
